Compound activity from PubChem BioAssay.
Shown are actives, neighbours in structure and some others; about 2.4% of the full set was active somewhere.
ELG1 DNA repair – inhibitors of ELG1-dependent DNA repair in HEK293T cells | HEK293T ELG1-luciferase reporter, luminescence, 16 h; DNA damage induced by 5-fluorouridine | Potency, µM (series often up to 46.1 µM), without a hit: at the highest dose activity change, negative = inhibition, hits mostly inhibitors | 2.3% of 330,000 active; also: % is scaled to controls: 0 for no effect and ±100 for the full control effect; nearly all actives have a fitted effect of over 55% in size
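Luminescence from the luciferase reporter, measured 30 min after ONE-Glo reagent at room temperature, was the read-out. Beforehand, 2,000 cells per well were exposed for 16 hr at 37 °C to 5-fluorouridine together with compound or vehicle.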
Tb PGK inh – T. brucei PGK inhibition; P07378; PGK/GAPDH coupled, Kinase-Glo luminescence, 60 min; Potency, µM (series often up to 57.5 µM), inactives show at the highest dose activity change, negative = inhibition, usual class: inhibitors; 0.043% of 380,000 active; also: % is scaled to controls: 0 for no effect and ±100 for the full control effect; nearly all actives have a fitted effect of over 60% in size
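Recombinant glycosomal PGK reaction used 1,3-bisphosphoglycerate generated in-well by GAPDH (100nM final) in 100mM TEA pH 7.6, 5mM MgCl2, 0.01% Tween-20. After 60 minutes at room temperature, ATP was read by Kinase-Glo Plus luminescence end-point.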
PKM2 activator – activators of human pyruvate kinase M2; AID 1631; Potency, µM (top dose mostly 57.5 µM), for inactives: at the top dose activation, actives largely listed as activators; P14618; purified PKM2, Kinase-Glo ATP luminescence, activation; response scale: 0% is enzyme alone, no compound; 0.34% of 260,000 active; also: % is scaled to controls: 0 for no effect and ±100 for the full control effect; nearly all actives have a fitted effect of over 55% in size
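ATP formation by purified human PK-M2, quantified via coupled luciferase luminescence after 1 h at room temperature with 0.1 mM ADP and 0.5 mM PEP final.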
Rango-impB inh – prevents formation of the Rango-importin beta complex; Potency, µM (series often up to 92.2 µM), for inactives: at the highest dose inhibition of complex formation; AID 540263; 0.031% of 340,000 active; Q14974; Rango CFP/YFP FRET sensor + importin beta, 45 min; calls by dose curve;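 also: 0% = DMSO wells and 100% = buffer wells lacking importin beta; nearly all actives have a fitted effect of over 15% in size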
Target sequence (Q14974 whole entry, looked up): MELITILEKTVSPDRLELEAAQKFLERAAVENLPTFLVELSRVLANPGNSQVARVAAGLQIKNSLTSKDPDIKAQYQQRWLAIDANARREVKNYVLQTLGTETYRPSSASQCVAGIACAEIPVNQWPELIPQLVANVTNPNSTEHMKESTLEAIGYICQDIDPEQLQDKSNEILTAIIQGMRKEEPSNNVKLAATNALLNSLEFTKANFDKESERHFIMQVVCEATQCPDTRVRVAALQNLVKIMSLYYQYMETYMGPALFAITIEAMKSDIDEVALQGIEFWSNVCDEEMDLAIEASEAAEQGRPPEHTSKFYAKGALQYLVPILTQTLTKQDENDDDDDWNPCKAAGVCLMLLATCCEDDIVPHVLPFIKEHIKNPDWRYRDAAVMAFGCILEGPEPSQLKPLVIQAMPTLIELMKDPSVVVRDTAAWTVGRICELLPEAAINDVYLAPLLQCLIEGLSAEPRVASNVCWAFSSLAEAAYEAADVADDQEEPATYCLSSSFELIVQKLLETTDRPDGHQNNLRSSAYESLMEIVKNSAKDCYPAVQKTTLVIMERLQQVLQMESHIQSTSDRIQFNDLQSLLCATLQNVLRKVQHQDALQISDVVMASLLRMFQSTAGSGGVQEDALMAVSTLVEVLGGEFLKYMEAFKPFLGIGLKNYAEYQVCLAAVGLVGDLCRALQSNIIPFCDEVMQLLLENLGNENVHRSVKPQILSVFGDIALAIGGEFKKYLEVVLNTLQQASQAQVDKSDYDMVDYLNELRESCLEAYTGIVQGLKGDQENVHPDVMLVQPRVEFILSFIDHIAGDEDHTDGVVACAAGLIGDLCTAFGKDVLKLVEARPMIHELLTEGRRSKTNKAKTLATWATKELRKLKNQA
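FRET biosensor (snurportin 1 IBB flanked by EYFP and cerulean), 50 nM, with compound 5 min, then 0.125 microM importin beta in PBS, 1 mM DTT, 0.02% Tween-20, 0.1% BSA. CFP/YFP ratio read after 45 min at room temperature; pre-read flags interference.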
Rango dissoc inh – inhibition of RanGTP-driven Rango-importin beta dissociation; Potency, µM (series often up to 46.1 µM), without a hit: top-dose activity change, negative = inhibition; O95149+P62826; Biochemical FRET Rango-importin beta, RanGTP-induced dissociation; 0.071% of 340,000 active; calls by dose curve; also: % of control where 0% means no effect; nearly all actives have a fitted effect of over 45% in size
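Rango/importin beta premix (0.1/0.25 uM final), PBS + 1 mM DTT + 0.02% Tween-20 + 0.1% BSA; cpd 5 min RT; FRET pre-read; + RanGTP-RCC1 (0.6 uM Ran, 2 mM GTP, 0.2 uM RCC1); 45 min RT; FRET post-read, ex 430, em 486/530 nm.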
Tb PFK inh – inhibitors of T. brucei phosphofructokinase. Potency, µM (doses to about 57.5 µM), for inactives: at the highest dose activity, negative = inhibition, actives largely listed as inhibitors. O15648. T. brucei PFK, ADP-Glo luminescence. 0.17% of 330,000 active;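 also: 0% = uninhibited 1x PFK enzyme wells and -100% = no-enzyme wells; nearly all actives have a fitted effect of over 60% in size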
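PFK 1.25 nM, F6P 0.5 mM, ATP 0.1 mM, 0.1 M TEA pH 8.0, 5 mM MgCl2, 0.01% Tween20, 0.1% BSA; 45 min RT. ADP-Glo readout. qHTS titration up to 57 uM; curves fitted, compounds curve-classed.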
The depositor's hits bear a star; i = inactive; ? = inconclusive; · = no result shown; [ ] = dose if it differs, or a comment. Unless noted, calls follow the shape of the dose curve; as a rule, active = well fitted curve in the direction sought with a large enough effect; inconclusive = small, poorly fitted or top-dose-only effect, or another doubt; inactive = no such curve, though single readings can be large; an effect the other way counts as inactive or inconclusive. Potency is read from the fitted curve at half-maximal effect.

SMILES	ELG1 DNA repair	Tb PGK inh	PKM2 activator	Rango-impB inh	Rango dissoc inh	Tb PFK inh
O=C1CCCc2oc3ccc(NS(=O)(=O)c4cccc5cccnc45)cc3c21	?	7.5%	6.5%	4.1%	0.4%	0.1%
Cc1ccc(C)c(N2CCN(C(=O)C3CCN(S(=O)(=O)c4c(C)noc4C)CC3)CC2)c1	11.6µM*	4.5%	-9.5%	4.0%	9.7%	2.1%
CCCNC(=O)COC(=O)c1ccccc1C(=O)c1ccc(Cl)c([N+](=O)[O-])c1	?	-9.9%	0.2%	0.3%	26.6%	-1.7%
CC(C)(C)NS(=O)(=O)c1ccc(NC(=O)c2cc(-c3ccccc3)nc3ccccc23)cc1	23.1µM*	-1.3%	-3.3%	0.1%	-3.2%	4.9%
Cc1ccc(C)c(N2CCN(C(=O)C3CCCN(S(=O)(=O)c4c(C)noc4C)C3)CC2)c1 (stereo not drawn)	14.6µM*	i	-2.5%	-3.0%	0.4%	1.4%
CCOC(=O)c1[nH]c2c(c1Cc1ccccc1)C(=O)CC(c1ccc(OC)cc1)C2 (stereo not drawn)	·	-3.2%	·	·	·	·
O=C(CCCN1C(=O)/C(=C/c2cccc(Br)c2)SC1=S)Nc1cccnc1	9.2µM*	-6.0%	17.0%	0.3%	-7.9%	3.4%
Cc1c(NN=C(C#N)C#N)c(=O)n(-c2ccccc2)n1C	5.8µM*	3.5%	23.8%	6.0%	-9.2%	?
CCN(CC)S(=O)(=O)c1ccc(OC(C)C)c(NC(=O)c2c3c(nc4ccccc24)CCN(Cc2ccccc2)C3)c1	5.8µM*	0.5%	-1.0%	0.1%	4.6%	-10.9%
CCc1ccc(C(=O)COC(=O)c2cc([N+](=O)[O-])ccc2N2CCOCC2)cc1	?	-8.1%	·	-1.5%	-14.4%	-4.6%
COc1ccc(C(=O)CC(=O)C(=O)Nc2ccc(Cl)cc2)cc1	?	-5.7%	·	1.3%	-7.4%	-2.6%
C=CC[C@@H](CC(=O)N(CCO)Cc1ccccc1)C(=O)N[C@@H](COC(=O)[C@H](CC=C)CC(=O)OC(C)(C)C)Cc1c[nH]c2ccccc12	?	5.4%	·	-1.9%	24.5%	-0.6%
CCc1ccc(/C=C2\Oc3cc(OS(C)(=O)=O)ccc3C2=O)cc1	-10.9%	8.0%	0.0%	?	8.2µM*	4.7%
C/C(Nc1ccc(Cl)cc1)=C1/CCOC1=O	·	-3.6%	·	-3.4%	-14.4%	·
CC1(C)CC(=O)C(C2C3=C(CC(C)(C)CC3=O)Oc3c(Br)cc(Br)cc32)=C(O)C1 (stereo not drawn)	5.0%	-9.1%	-0.7%	-0.8%	-20.0%	0.9%
COC(=O)C1CCN(C(=O)COC(=O)CSc2ccc(C(N)=O)cc2[N+](=O)[O-])CC1	21.6%	0.9%	·	2.1%	-8.1%	-2.2%
CCOCCn1c(=NC(=O)c2ccc(S(=O)(=O)N3CCOCC3)cc2)sc2cc(S(N)(=O)=O)ccc21	18.3µM*	-5.9%	-2.2%	0.8%	0.0%	1.6%
Cc1cccc(Cn2c(NCCO)nc3c2c(=O)n(C)c(=O)n3C)c1	?	-2.4%	3.3%	1.5%	-12.0%	-5.0%
O=C1C2=C(C(=O)c3ccccc31)C1O[C@](CCCCN3C(=O)c4ccccc4C3=O)(Cc3ccccc31)O2	·	·	-0.6%[11.5 µM]	·	·	4.1%[11.5 µM]
COc1ccc2cc3c(N)nn(C(=O)C4CCC(C(C)(C)C)CC4)c3nc2c1 (stereo not drawn)	1.84µM*	-8.9%	-1.6%	-1.5%	-18.4%	-2.6%
C/C(=N\NC(=O)c1ccc(Cn2cc([N+](=O)[O-])cn2)o1)c1cccc(NC(=O)C(C)C)c1	?	-8.1%	2.0%	0.3%	2.6%	-13.0%
COc1ccc(C)cc1S(=O)(=O)Nc1cccc(-c2ccc(N3CCCC3)nn2)c1	·	5.8%	·	·	·	·
O=C(NCc1ccccc1)c1csc(-c2cccnc2)n1	5.8µM*	3.6%	-10.4%	-0.2%	0.8%	-0.3%
Cc1ccc2c(c1)N(C(=O)CCC(=O)NCc1ccccc1Cl)CC(C)O2 (stereo not drawn)	·	i	·	·	·	·
O=C1c2ccccc2C(=O)N1CCCCc1cn(C[C@H]2CC[C@H](Cn3cc(CCCCN4C(=O)c5ccccc5C4=O)nn3)O2)nn1	8.2µM*	-7.3%	·	?	?	0.2%
SMILES	ELG1 DNA repair	Tb PGK inh	PKM2 activator	Rango-impB inh	Rango dissoc inh	Tb PFK inh
COc1ccc(OC)c(NC(=O)c2sc3ncnc(N4CCN(c5ccccn5)CC4)c3c2C)c1	2.59µM*	2.0%	-1.5%	3.8%	9.5%	2.6%
O=[N+]([O-])c1ccc(C=Nc2ccc(Cl)c([N+](=O)[O-])c2)s1	?	·	-4.6%	·	·	23.9µM*
CC1Cc2cc(-c3csc(NC(=O)Cc4cccs4)n3)ccc2N1S(C)(=O)=O (stereo not drawn)	4.61µM*	i	2.7%	0.0%	2.5%	5.0%
O=c1c2c3c(sc2[nH]c(=S)n1Cc1ccco1)CCC3	-6.4%	-9.1%	11.2µM*	-3.8%	0.2%	-14.4%
COCCNC(=O)/C(C#N)=C/C(C)=C/c1ccccc1	?	14.7%	-1.6%	5.4%	-11.1%	-5.4%
O=C(CC1CC2CCC1C2)Nc1nc(-c2ccccn2)cs1 (stereo not drawn)	20.6µM*	-4.5%	-3.9%	-0.8%	-4.1%	-3.0%
COc1ccc(OCCNC(=O)c2ccccc2OCC(=O)N2CCCCC2)cc1	23.1µM*	-0.4%	-0.3%	-3.0%	3.1%	-5.5%
COc1ccc(N2CCN(CC(=O)Nc3ccccc3C(=O)NCc3ccccc3)CC2)cc1	7.08µM*	5.2%	·	0.4%	13.4%	-2.3%
Cc1cc(-c2ccccc2)n(-c2ccc(C(=O)N3CCN(c4ncccn4)CC3)cc2)n1	6.51µM*	-1.6%	-0.3%	-1.3%	-2.9%	-9.5%
CC(=O)c1c(C)[nH]c(C(=O)OCC(=O)NCCc2ccc(Cl)cc2)c1C	?	-9.0%	1.1%	-0.9%	0.8%	-3.4%
Cc1ccc(C(=O)C2CCN(C(=O)c3ccc(C)cc3)CC2)cc1	?	-2.0%	·	2.0%	2.3%	-20.9%
COc1ccccc1OCCSc1nc2ccccc2n1CC(=O)O	·	-13.6%	·	·	·	·
O=C(Nc1ccc(N2CCOCC2)c(S(=O)(=O)Nc2ccccc2Cl)c1)c1ccc(F)cc1	18.3µM*	-2.1%	·	?	-7.6%	-4.0%
CC1Cc2ccccc2N1S(=O)(=O)c1cccc(C(=O)NCCCO)c1 (stereo not drawn)	-3.2%	-5.7%	-3.2%	-1.3%	0.5%	4.3%
Cc1cccc(Cn2c(NCC(C)O)nc3c2c(=O)n(C)c(=O)n3C)c1 (stereo not drawn)	14.6µM*	6.6%	7.6%	-0.6%	-15.2%	-3.5%
COc1ccc(OC)c(NC(=O)C(=O)NNC(=O)C23CC4CC(CC(C4)C2)C3)c1	29.1µM*	5.2%	-0.4%	4.6%	16.6%	-0.9%
N=C1c2c(cc(=O)n3c2[nH]c2ccccc23)CN1CCN1CCOCC1	11.2%	10.6%	?	?	20.6µM*[inhibitor]	-1.7%
COc1ccccc1-c1cn[nH]c1-c1ccc(OCc2ccccc2)cc1O	?	1.4%	-10.5%	3.5%	14.6%	-5.4%
